Most compounds without a hit are left out; they make up all but 7.3% or so of the library.
Gal4-VP16 FLuc = VP16 counterscreen qHTS for inhibitors of ROR gamma transcriptional activity; Drosophila S2 Gal4-VP16 UAS-luciferase, luminescence, 20 h; Potency, µM (top dose mostly 53.6 µM), for the others: at the top dose activity, negative = inhibition, actives largely listed as inhibitors; 310,000 tested, 3.5% active; AID 2546, 2010;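 further: Gal4-VP16 expression switched on by copper sulfate through the metallothionein promoter; nearly all actives have a fitted effect of over 50% in size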
Tau ThT inhib = qHTS for Inhibitors of Tau Fibril Formation, Thioflavin T Binding. Microtubule-associated protein tau (Homo sapiens), P10636. recombinant tau K18 P301L, heparin-induced fibrillization, ThT fluorescence. Potency, µM (highest dose often 57.4 µM), for inactives: top-dose activity, negative = inhibition, usual class: inhibitors. 270,000 tested, 2.1% active. AID 1460, 2008; further: nearly all actives have a fitted effect of over 55% in size
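Aggregation was driven by heparin (20 uM final) acting on recombinant tau […] bearing P301L in 100 mM sodium acetate pH 7; fibrils were detected with Thioflavin T.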
Tau fluor counter = Counterscreen qHTS for Inhibitors of Tau Fibril Formation, Fluorescence Polarization; tau K18 P301L Alexa594 fluorescence, heparin fibrillization; 280,000 tested, 0.93% active; AID 1463, 2008; Potency, µM (series often up to 57.7 µM), without a hit: at the highest dose activity change, negative = decrease; further: nearly all actives have a fitted effect of over 55% in size
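Human tau K18 P301L (15 uM unlabeled, 0.24 uM Alexa 594-labeled) in 100 mM sodium acetate pH 7 with 20 uM heparin, 6 hr at 37 C. ThT 30 uM added, 1 hr ambient; Alexa 594 FP and total fluorescence read at 555/632 nm.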
Tau fibril FP = qHTS for Inhibitors of Tau Fibril Formation, Fluorescence Polarization; K18 P301L tau heparin fibrillization, Alexa594 FP, 6 h; 280,000 tested, 0.39% active; Microtubule-associated protein tau (Homo sapiens), P10636; Potency, µM (series often up to 57.7 µM), for the others: at the top dose activity, negative = inhibition, hits mostly inhibitors; further: nearly all actives have a fitted effect of over 55% in size
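Recombinant K18 P301L […], labeled with Alexa 594 at 0.24 uM over 15 uM unlabeled; heparin inducer 20 uM final; 37 C, 6 hr; FP endpoint.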
RORg inh = qHTS for inhibitors of ROR gamma transcriptional activity. Potency, µM (titrated, usually from 53.6 µM), without a hit: top-dose activity change, negative = inhibition, actives largely listed as inhibitors. 310,000 tested, 5.4% active. Nuclear receptor ROR-gamma (Mus musculus), P51450. AID 2551, 2010. Drosophila S2 Gal4-RORgamma UAS-luciferase reporter, 20 h; further: nearly all actives have a fitted effect of over 60% in size
Target sequence (P51450 whole entry, looked up, the tested form may be a part): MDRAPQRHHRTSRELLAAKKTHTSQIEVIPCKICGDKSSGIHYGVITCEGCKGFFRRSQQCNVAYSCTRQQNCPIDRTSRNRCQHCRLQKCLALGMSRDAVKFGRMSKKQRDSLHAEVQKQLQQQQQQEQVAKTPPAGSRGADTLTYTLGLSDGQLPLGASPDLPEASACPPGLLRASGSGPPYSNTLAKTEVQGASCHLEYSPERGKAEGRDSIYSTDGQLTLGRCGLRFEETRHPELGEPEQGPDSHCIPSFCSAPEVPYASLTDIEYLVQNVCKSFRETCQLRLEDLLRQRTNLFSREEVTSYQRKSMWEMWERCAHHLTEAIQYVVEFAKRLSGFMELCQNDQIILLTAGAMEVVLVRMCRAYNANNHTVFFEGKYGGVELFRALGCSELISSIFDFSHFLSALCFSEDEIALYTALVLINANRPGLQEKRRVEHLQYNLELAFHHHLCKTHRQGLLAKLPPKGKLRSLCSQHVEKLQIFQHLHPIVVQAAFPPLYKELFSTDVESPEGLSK
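Drosophila Schneider cells stably carrying a metallothionein-driven Gal4 DBD–ROR gamma fusion and a UAS-Photinus luciferase reporter were exposed to compound for 1 hr, then induced with copper sulfate (700 uM final) for 20 hr at ambient temperature before luminescence reading.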
* hit, by the source's call; ? = inconclusive; . = no result given; [ ] = dose if it differs, or a comment. The call rests on the fitted dose curve; in most records, active means well fitted curve in the direction sought with a large enough effect; inconclusive means small, poorly fitted or top-dose-only effect, or another doubt; inactive means no such curve, though single readings can be large; an effect the other way counts as inactive or inconclusive. On the % scale 0 is the no-effect control and ±100 the full control effect; potency means the concentration at half of the fitted maximal effect.

SMILES | Gal4-VP16 FLuc | Tau ThT inhib | Tau fluor counter | Tau fibril FP | RORg inh
Cn1c(=O)n(C)c2cc(N3CCCC3)c(NC(=O)c3cccc(F)c3)cc21 | -10.9% | . | . | . | -31.5%
COCCCNC(=O)C1CCCN(c2ncnc3onc(C)c23)C1 (centres undefined) | . | -3.1% | -12.7% | -19.3% | .
CSCC[C@@H]1NC(=O)C/C=C\[C@@H](C)COC(=O)[C@H](C)COC1=O | -0.6%[10 µM] | -1.5%[11.5 µM] | -3.3%[11.6 µM] | -8.1%[11.6 µM] | -21.2%[10 µM]
CC(C)C(=O)Nc1ncc(C(F)(F)F)cc1Cl | 4.8% | 4.3% | 0.7% | -1.8% | 8.4%
CCCC(=O)NC(=S)Nc1ccccc1F | ? | 8.4% | 0.3% | 10.2% | 3.98µM*
O=C(NC(=S)Nc1ccccc1Br)c1ccc2c(c1)OCO2 | 8.91µM* | . | . | . | 4.47µM*
CC(C)(O)CC[C@@H](O)[C@](C)(O)[C@H]1CC[C@@]2(O)C3=CC(=O)[C@@H]4C[C@@H](O)[C@@H](O)C[C@]4(C)C3CC[C@]12C (some centres undefined) | -13.2% | 1.1% | 11.2% | 16.8% | -41.3%
CC1CCCCC12NC(=S)N(c1ccccc1)N2 (centres undefined) | 4.1% | 25.1µM* | -21.7% | ? | ?
Cc1ccc(C)c(/C=N/n2cc(-c3ccccc3)[nH]c2=S)c1 | ? | ? | -18.7% | 6.0% | 0.282µM*
COc1ccc(C(=O)c2ccc(OC)c(Br)c2)cc1Br | ? | -16.6% | -25.0% | -13.7% | 16.3%
CCOc1ccc(NC(=S)Nc2ccc(OCc3ccccc3)cc2)cc1 | 22.4µM* | 8.4% | 5.9% | 5.2% | ?
Cc1ccc(NC(=S)N2CCCC(c3nc4ccc(C)cc4[nH]3)C2)c(C)c1 (centres undefined) | ? | 10.1% | -7.9% | -0.6% | 1.3%
COc1ccc(S(=O)(=O)Nc2cc(C(C)C)c(O)cc2C)cc1 | ? | -8.3% | -7.4% | 4.7% | 15.8µM*
Cc1ccc2c(c1)N(CCC(=O)NC1CCCCC1C)C(=O)CO2 (centres undefined) | -13.3% | . | . | . | -6.0%
Nc1c(C(=O)NCC2CCCO2)sc2nc3c(c(-c4ccco4)c12)CC/C3=C\c1ccco1 (centres undefined) | -2.4% | 15.8µM* | ? | ? | 8.9%
O=P(O)(O)c1cc(-c2ccccc2)oc1-c1ccccc1 | -5.5% | 2.6% | 1.9% | 1.8% | -6.2%
O=C(CNc1cccc2ccccc12)N/N=C/c1ccc([N+](=O)[O-])o1 | ? | 4.1% | -1.3% | 0.4% | 11.2µM*
O=C(NCc1ccccc1)C1CCCC1 | 5.0% | . | . | . | 1.3%
Cc1ccc2c(c1)cc1c(=O)n(CC(=O)N3CCCCC3)nc(C)n12 | . | -1.1% | -8.3% | -8.1% | .
CCOc1ccc2nc(SC3CC(=O)N(c4ccccc4)C3=O)sc2c1 (centres undefined) | 12.6µM* | ? | -15.7% | 5.8% | 10µM*
Cc1cccc(NC(=O)c2sc3nc4n(c(=O)c3c2C)N=C(c2ccc(F)cc2)CS4)c1C | . | ? | 7.4% | 0.9% | .
Fc1ccc(-c2csc(-c3ccncc3)n2)cc1 | 5.9%[10 µM] | -0.6% | -5.1% | -6.3% | 1.9%
O=C(Nc1nc2ccccc2s1)C1c2ccccc2Oc2ccccc21 | ? | 8.3% | ? | ? | 11.2µM*
C=CC[C@](C)(Nc1ccc(OC)cc1)C(=O)OCC | -6.8% | -13.8% | -9.4% | 1.6% | ?
O=c1c(-c2cc(F)cc(F)c2)nc2cnc(N3CCOCC3)nc2n1-c1ccccc1 | 3.9% | . | . | . | -5.3%
SMILES | Gal4-VP16 FLuc | Tau ThT inhib | Tau fluor counter | Tau fibril FP | RORg inh
O=C(NCc1ccccn1)C(=O)Nc1nc(-c2ccccc2)cs1 | ? | 0.3% | 12.8% | 7.1% | 10µM*
CN(c1ccccc1)c1ccc(/C=C(\C#N)c2nnc3n2CCCCC3)cc1[N+](=O)[O-] | -0.2% | 14.1µM* | ? | 1.1% | ?
N#CCCN(Cc1cccnc1)C(=S)NC(=O)c1ccc(S(=O)(=O)N2CCCC2)cc1 | ? | -2.0% | -0.5% | -1.0% | 2.51µM*
CCn1c(CC(C)C)n[nH]c1=S | -1.3% | 0.5% | 3.0% | 0.2% | ?
CS(=O)(=O)c1ccc2nc(NC(=O)c3ccco3)sc2c1 | ? | 0.7% | -4.6% | 1.6% | ?
O=C(NC1CCCCC1)N1CCNCC1 | 12.0% | . | . | . | 7.94µM*
Cc1ccc(C(=O)N=c2sccn2C)o1 | 1.3% | . | . | . | -14.8%
